Assay results as given in PubChem BioAssay (NCATS).
Results filed as inconclusive are left out. Activity calls are given as the source filed them. The call rests on the fitted dose curve; in most records, active means well fitted curve in the direction sought with a large enough effect; inconclusive means small, poorly fitted or top-dose-only effect, or another doubt; inactive means no such curve, though single readings can be large; an effect the other way counts as inactive or inconclusive.

How the values were obtained:
CRL-7250 = normal cell line; experiment: Cytotoxic Profiling of Annotated Libraries Using Quantitative High-Throughput Screening (AID 1296008); details: Five cell lines viability, CellTiter-Glo ATP luminescence, 48-72 h; max response: hits give low values; further: nearly all actives have a fitted effect of over 60% in size; on max response: on the % scale 0 is the no-effect control and ±100 the full control effect
Outline: (§1)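 Cells exposed to compounds for 48 or 72 hr at 37 degrees Celsius. Viability read as ATP-coupled luminescence with CellTiter-Glo after 10 min at room temperature.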

HEK293 = experiment: as above; details: Five cell lines viability, CellTiter-Glo ATP luminescence, 48-72 h; max response: hits give low values
Outline: as §1

HaCat [1] = experiment: as above; details: Five cell lines viability, CellTiter-Glo ATP luminescence, 48-72 h; max response: hits give low values
Outline: as §1

KB-3-1 = experiment: as above; details: Five cell lines viability, CellTiter-Glo ATP luminescence, 48-72 h; max response: hits give low values
Outline: as §1

NIH3T3 [2] = experiment: as above; details: Five cell lines viability, CellTiter-Glo ATP luminescence, 48-72 h; max response: hits give low values
Outline: as §1

HACAT [3] = experiment: qHTS assay to identify novel small-molecules to repurpose for Merkel cell carcinoma treatment (AID 1296009); details: MCC and control cell lines, CellTiter-Glo viability, 72 h; at 44.8 µM (top of the series) unless noted; further: nearly all actives have a fitted effect of over 60% in size
Outline: (§2)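 Cells were treated for 72 hr at 37 degree celsius with compounds in 8- or 11-point dose response. Viability was read by CellTiter-Glo luminescence, normalized to no-cell (cytotoxicity) and DMSO controls.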

NIH3T3 [4] = experiment: as above; details: MCC and control cell lines, CellTiter-Glo viability, 72 h; at 44.8 µM (top of the series) unless noted
Outline: as §2

C33A = experiment: Primary qHTS to identify gynecologic anti-cancer compounds using libraries of approved drugs and bioactive compounds (AID 1345084); details: Gynecologic cancer cell panel viability, ATPlite luminescence, 48 h; series mostly up to 57.5 µM; further: on the % scale 0 is the no-effect control and ±100 the full control effect; nearly all actives have a fitted effect of over 55% in size
Outline: (§3)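 Cell viability after 48 h drug treatment, ATPlite luminescence readout; five doses.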

CAOV3 = experiment: as above; details: Gynecologic cancer cell panel viability, ATPlite luminescence, 48 h; series mostly up to 57.5 µM
Outline: as §3

CASKI = experiment: as above; details: Gynecologic cancer cell panel viability, ATPlite luminescence, 48 h; series mostly up to 57.5 µM
Outline: as §3

Es-2 = experiment: as above; details: Gynecologic cancer cell panel viability, ATPlite luminescence, 48 h; series mostly up to 57.5 µM
Outline: as §3

HeLa = experiment: as above; details: Gynecologic cancer cell panel viability, ATPlite luminescence, 48 h; series mostly up to 57.5 µM
Outline: as §3

Hek293T = experiment: as above; details: Gynecologic cancer cell panel viability, ATPlite luminescence, 48 h, control line for the selectivity index; series mostly up to 57.5 µM
Outline: as §3

JEG-3 = experiment: as above; details: Gynecologic cancer cell panel viability, ATPlite luminescence, 48 h; series mostly up to 57.5 µM
Outline: as §3

CC1(C)CC[C@]2(C(=O)O)CC[C@]3(C)C(=CCC4[C@@]5(C)CC[C@H](O[C@@H]6O[C@H](C(=O)O)[C@@H](O)[C@H](O[C@@H]7O[C@H](CO)[C@H](O)[C@H](O)[C@H]7O)[C@H]6O[C@@H]6O[C@H](CO)[C@@H](O)[C@H](O)[C@H]6O)C(C)(C)C5CC[C@]43C)[C@@H]2C1 (some centres undefined)
inactive: max response (CRL-7250) 3.2% | max response (HEK293) -6.56% | outcome (HaCat [1]) | outcome (KB-3-1) | outcome (NIH3T3 [2]) | outcome (HACAT [3]) inactive [at 4.96 µM] | outcome (NIH3T3 [4]) inactive [at 4.96 µM] | activity change, negative = cytotoxicity (C33A) 4.15% [at 6.55 µM] | activity change, negative = cytotoxicity (CAOV3) 0.251% [at 6.55 µM] | activity change, negative = cytotoxicity (CASKI) 11.8% [at 6.55 µM] | activity change, negative = cytotoxicity (Es-2) -0.476% [at 6.55 µM] | activity change, negative = cytotoxicity (HeLa) -1.9% [at 6.55 µM] | activity change, negative = cytotoxicity (Hek293T) -0.735% [at 6.55 µM] | activity change, negative = cytotoxicity (JEG-3) 4.16% [at 6.55 µM]

CCC(C)C(=O)OC[C@H]1O[C@H](O[C@H]2O[C@H](CO)[C@@H](O)[C@H](O)[C@H]2O)[C@H](O)[C@@H](O)[C@@H]1O (some centres undefined)
inactive: outcome (CRL-7250) | max response (HEK293) 0.11% | outcome (HaCat [1]) | max response (KB-3-1) 6.74% | outcome (NIH3T3 [2]) | outcome (HACAT [3]) inactive [at 17.4 µM] | outcome (NIH3T3 [4]) inactive [at 17.4 µM] | Potency (C33A) | Potency (CAOV3) | outcome (CASKI) | Potency (Es-2) | Potency (HeLa) | Potency (Hek293T) | Potency (JEG-3)

Nc1ncnc2c1C(=O)N(c1ccc(C3CCC(CC(=O)O)CC3)cc1)CCO2 (centres undefined)
inactive: max response (CRL-7250) 2.41% | max response (HEK293) -15.1% | outcome (HaCat [1]) | outcome (KB-3-1) | outcome (NIH3T3 [2]) | outcome (HACAT [3]) | outcome (NIH3T3 [4]) | Potency (C33A) | Potency (CAOV3) | outcome (CASKI) | Potency (Es-2) | Potency (HeLa) | Potency (Hek293T) | Potency (JEG-3)

CC[C@@H]1[C@H]2CCCCN3C(=O)C[C@H]([C@@H]4[C@H]1OC(=O)[C@H]4C)[C@@H]23
inactive: max response (CRL-7250) -4.41% | max response (HEK293) -4.7% | outcome (HaCat [1]) | max response (KB-3-1) -6.87% | outcome (NIH3T3 [2]) | outcome (HACAT [3]) | outcome (NIH3T3 [4]) | Potency (C33A) | Potency (CAOV3) | outcome (CASKI) | Potency (Es-2) | Potency (HeLa) | Potency (Hek293T) | Potency (JEG-3)

CC(C)=CCC[C@@](C)(O)[C@H]1CC[C@]2(C)[C@@H]1[C@H](O)CC1[C@@]3(C)CC[C@H](O[C@@H]4O[C@H](CO)[C@@H](O)[C@H](O)[C@H]4O[C@@H]4O[C@H](CO)[C@@H](O)[C@H](O)[C@H]4O)C(C)(C)[C@@H]3CC[C@]12C (some centres undefined)
inactive: max response (CRL-7250) 4.67% | max response (HEK293) 1.62% | outcome (HaCat [1]) | outcome (KB-3-1) | outcome (NIH3T3 [2]) | outcome (HACAT [3]) inactive [at 17.4 µM] | outcome (NIH3T3 [4]) inactive [at 17.4 µM] | Potency (C33A) | Potency (CAOV3) | outcome (CASKI) | Potency (Es-2) | Potency (HeLa) | Potency (Hek293T) | Potency (JEG-3)

CC(C)C1CCC(C(=O)N[C@@H](Cc2ccccc2)C(=O)O)CC1 (some centres undefined)
inactive: outcome (CRL-7250) | max response (HEK293) 3.42% | outcome (HaCat [1]) | outcome (KB-3-1) | outcome (NIH3T3 [2]) | outcome (HACAT [3]) | outcome (NIH3T3 [4]) | Potency (C33A) | Potency (CAOV3) | outcome (CASKI) | Potency (Es-2) | Potency (HeLa) | Potency (Hek293T) | Potency (JEG-3)

O=C(O)c1cc(C(F)(F)F)ccc1N1CC[C@H](OCc2ccccn2)C1
inactive: outcome (CRL-7250) | max response (HEK293) -6.22% | outcome (HaCat [1]) | max response (KB-3-1) 6.78% | outcome (NIH3T3 [2]) | outcome (HACAT [3]) | outcome (NIH3T3 [4]) | Potency (C33A) | Potency (CAOV3) | outcome (CASKI) | Potency (Es-2) | Potency (HeLa) | Potency (Hek293T) | Potency (JEG-3)

COc1cc(C2Oc3c(OC)cc(/C=C/C(=O)OC4CC(O)(C(=O)O)CC(O)C4O)cc3C2CO)ccc1O (centres undefined)
inactive: max response (CRL-7250) -7.61% | max response (HEK293) 1.22% | outcome (HaCat [1]) | max response (KB-3-1) 9.01% | outcome (NIH3T3 [2]) | outcome (HACAT [3]) inactive [at 17.4 µM] | outcome (NIH3T3 [4]) inactive [at 17.4 µM] | Potency (C33A) | Potency (CAOV3) | outcome (CASKI) | Potency (Es-2) | Potency (HeLa) | Potency (Hek293T) | Potency (JEG-3)

OC[C@@]1(O)CO[C@H](OC[C@H]2O[C@@H](OC(CCCCc3ccc(O)cc3)CCc3ccc(O)cc3)[C@H](O[C@H]3OC[C@](O)(CO)[C@H]3O)[C@@H](O)[C@@H]2O)[C@@H]1O (some centres undefined)
inactive: max response (CRL-7250) -11.2% | max response (HEK293) -13.7% | outcome (HaCat [1]) | max response (KB-3-1) 2.31% | outcome (NIH3T3 [2]) | outcome (HACAT [3]) inactive [at 17.4 µM] | outcome (NIH3T3 [4]) inactive [at 17.4 µM] | Potency (C33A) | Potency (CAOV3) | outcome (CASKI) | Potency (Es-2) | Potency (HeLa) | Potency (Hek293T) | Potency (JEG-3)

N#Cc1cccc(-c2nc(-c3cccnc3)no2)c1
inactive: max response (CRL-7250) -3.07% | max response (HEK293) -8.6% | outcome (HaCat [1]) | outcome (KB-3-1) | outcome (NIH3T3 [2]) | outcome (HACAT [3]) inactive [at 17.4 µM] | outcome (NIH3T3 [4]) inactive [at 17.4 µM] | Potency (C33A) | Potency (CAOV3) | outcome (CASKI) | Potency (Es-2) | Potency (HeLa) | Potency (Hek293T) | Potency (JEG-3)

C=C(C(=O)OC)[C@]12O[C@@](C)(CC[C@@]3(O)/C(=C\C)C(=O)O[C@]3(C)C[C@@H]1OC(=O)C(CO)CN1CCCC1C(=O)O)CC2=O (some centres undefined)
inactive: outcome (CRL-7250) | max response (HEK293) -8.55% | outcome (HaCat [1]) | outcome (KB-3-1) | outcome (NIH3T3 [2]) | outcome (HACAT [3]) inactive [at 17.4 µM] | outcome (NIH3T3 [4]) inactive [at 17.4 µM] | Potency (C33A) | Potency (CAOV3) | outcome (CASKI) | Potency (Es-2) | Potency (HeLa) | Potency (Hek293T) | Potency (JEG-3)
